From paper PMC4336329 (PLoS ONE, 2015)
About 14,000 (4.5%) of roughly 310,000 compounds showed an effect of 50% or more. Effects have a minus sign here. The sample as a whole holds a higher share of strong results than the screen did.

Each molecule was assayed against human ether-à-go-go-related gene (hERG) potassium channel (human, UniProt Q12809) (assay: primary screen, population patch clamp on CHO cells stably expressing hERG; higher = less effect of the substance).
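Further: peak tail current of the secondary pulse compared with the same well before compound.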

human ether-à-go-go-related gene (hERG) potassium channel, sequence (Q12809 whole entry, looked up): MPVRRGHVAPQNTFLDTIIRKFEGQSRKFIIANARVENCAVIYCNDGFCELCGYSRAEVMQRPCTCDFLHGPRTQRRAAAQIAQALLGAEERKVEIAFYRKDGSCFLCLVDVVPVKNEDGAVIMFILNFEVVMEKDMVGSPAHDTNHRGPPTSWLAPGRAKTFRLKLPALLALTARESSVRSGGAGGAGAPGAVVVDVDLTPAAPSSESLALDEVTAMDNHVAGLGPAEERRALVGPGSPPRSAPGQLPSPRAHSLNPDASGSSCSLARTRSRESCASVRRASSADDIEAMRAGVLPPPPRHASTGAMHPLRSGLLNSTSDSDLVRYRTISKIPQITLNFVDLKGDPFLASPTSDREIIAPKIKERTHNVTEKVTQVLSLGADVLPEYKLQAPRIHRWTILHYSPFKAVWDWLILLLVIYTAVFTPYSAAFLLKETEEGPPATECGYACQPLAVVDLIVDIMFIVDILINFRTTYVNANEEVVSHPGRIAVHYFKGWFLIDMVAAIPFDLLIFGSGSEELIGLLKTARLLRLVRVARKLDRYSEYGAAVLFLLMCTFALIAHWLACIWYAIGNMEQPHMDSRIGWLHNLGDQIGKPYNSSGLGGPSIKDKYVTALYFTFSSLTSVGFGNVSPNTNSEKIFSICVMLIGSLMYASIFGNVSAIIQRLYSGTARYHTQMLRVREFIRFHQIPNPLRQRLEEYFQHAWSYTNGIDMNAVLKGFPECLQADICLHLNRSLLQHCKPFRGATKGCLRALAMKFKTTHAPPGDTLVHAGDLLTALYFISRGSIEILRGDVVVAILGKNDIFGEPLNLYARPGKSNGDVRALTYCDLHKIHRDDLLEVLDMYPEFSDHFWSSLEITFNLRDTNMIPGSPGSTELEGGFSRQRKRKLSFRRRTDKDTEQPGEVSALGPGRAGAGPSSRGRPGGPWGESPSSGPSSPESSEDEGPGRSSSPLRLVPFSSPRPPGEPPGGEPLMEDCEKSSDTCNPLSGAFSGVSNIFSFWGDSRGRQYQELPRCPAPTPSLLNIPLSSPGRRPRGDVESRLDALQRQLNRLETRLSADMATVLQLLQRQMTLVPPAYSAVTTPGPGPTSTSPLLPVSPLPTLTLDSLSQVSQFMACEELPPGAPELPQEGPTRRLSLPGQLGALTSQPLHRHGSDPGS

Compound	hERG current change (%, negative = inhibition) at 10uM [%]
O=C(NC1CCCCC1)C(c1ccncc1)N(Cc1ccc(F)cc1)C(=O)c1ccccn1 (centres unmarked)	-5.49
CCC(=O)Nc1cccc(NC(=O)c2ccc(C)cc2Cl)c1	34.5
COc1ccccc1C(CNc1ncnc2sc(C)c(C)c12)N(C)C (centres unmarked)	-55.4
CCOC(=O)c1c(-c2ccccc2)csc1NC(=O)c1ccc(S(=O)(=O)N2CCOCC2)cc1	9.29
Cc1ccc2c(c1)c1c(n2C)C(=O)CCC1	11.8
COc1ccc(C(CNC(=O)c2cc(S(=O)(=O)NCc3ccccc3)ccc2C)N2CCOCC2)cc1 (centres unmarked)	-19
Cc1cc(C)cc(N(C(=O)C(F)(F)F)C(C(=O)NC2CCCCC2)c2cccs2)c1 (centres unmarked)	-7.03
O=C(CSc1nnc2ccc(-c3ccc(F)cc3)nn12)N1CCCC1	-13.5
CCOC(=O)C(C)On1c(-c2ccccc2)nc2ccc([N+](=O)[O-])cc21 (centres unmarked)	-51.3
O=C(O)c1ccc(Cl)c(NC(=S)NC(=O)c2cccc(COc3ccccc3)c2)c1	30.4
Cc1noc(C)c1COC(=O)c1cccnc1Cl	3.21
CCCN(CCC)CCCNC(=O)c1ccc(CS(=O)(=O)c2c(Cl)cccc2Cl)o1	-73.1
CS(=O)(=O)N1CCc2cc(NC(=O)c3ccc(Cl)cc3Cl)ccc21	1.5
Cc1cc(NS(=O)(=O)c2ccc(NC(=O)CCc3ccccc3)cc2)no1	12.2
CC(C)Cn1c(N)c(C(=O)COC(=O)CCc2nc3ccccc3c(=O)[nH]2)c(=O)n(C)c1=O	-36
Cc1ccc(CN2CCN(C/C(Cl)=C/c3ccccc3)CC2CCO)o1 (centres unmarked)	-45.2
O=C(CSc1nc2ccccc2[nH]1)N1CCN(c2ccc(F)cc2)CC1	-55.6
COc1cccc(NC(=S)NNC(=O)CCn2cc([N+](=O)[O-])cn2)c1	-2.61
Cc1ccc(C(=O)N[C@H](C(=O)OCC(=O)NC2CCS(=O)(=O)C2)C(C)C)cc1 (some centres unmarked)	11.6
CCn1c(=O)cc(OCC(=O)NCCCN2CCN(c3cccc(Cl)c3)CC2)c2ccccc21	-61.1
COCCn1nnnc1C(C(C)C)N1CCN(C(=O)c2ccco2)CC1.Cl (centres unmarked)	-1.29
Cc1ccc(NS(=O)(=O)c2ccc(-c3cnc(C4CC4)o3)cc2)c(C)c1	2.08
CNC(=O)C1CCN(S(=O)(=O)c2c(C)noc2/C=C/c2cccc(C)c2)CC1	10.2
CCOC(=O)C1=C(CSc2n[nH]c(N)n2)NC(=O)NC1C (centres unmarked)	3.79
O=C(COc1cccc([N+](=O)[O-])c1)NN1C(=O)c2ccccc2C1=O	-5.95

Compound	hERG current change (%, negative = inhibition) at 10uM [%]
O=C(O)CSc1nc2ccc(C(=O)c3ccccc3)cc2[nH]1	17.2
CCOC(=O)c1cnc2ccc(OCC)cc2c1NCCN1CCOCC1.Cl	-67.9
CC1(C)NC(=O)N(CC(O)CN(c2ccccc2)S(=O)(=O)c2ccc([N+](=O)[O-])cc2)C1=O (centres unmarked)	-13.7
CCCC(=O)Nc1nnc(-c2ccccc2)o1	7.03
CC(=O)N1N=C(c2ccc(C)cc2)OC1c1ccc(Br)cc1 (centres unmarked)	27.8
O=C(CSc1nnc(-c2cccnc2)n1CCN1CCCCC1)Nc1cccc(Cl)c1	-79.8
Cc1oncc1C(=O)Nc1cccc(C#N)c1	4.43
O=[N+]([O-])c1ccc(N(CC(O)CN2CCCCC2)S(=O)(=O)c2ccccc2)cc1 (centres unmarked)	-74
O=C(COC(=O)c1ccccc1F)NC(=O)NC1CCCC1	1.24
CCCNC(=O)c1ccc(N2CCC3(CC2)CC(c2ccccc2)=NO3)c([N+](=O)[O-])c1	-53
COCCC(=O)N1CCC(n2nccc2NC(=O)CCc2ccccc2)CC1	14.2
COc1ccc(NC(=S)N(CCCN2CCOCC2)C(C)c2cc3cccc(OC)c3o2)cc1 (centres unmarked)	-35.5
Cc1ccc(CNC(=O)CCn2cc(-c3ccc(C)cc3)nc2-c2ccncc2)cc1	-45.1
COc1ccc(C2=NOC(C)(c3nnc(-c4ccncc4)o3)C2)cc1 (centres unmarked)	1.73
O=C(O)COCC(=O)N1CCCN(c2ccc(C(F)(F)F)cn2)CC1	14.3
Cc1ccccc1OCCC(=O)N(CC(C)C)c1c(N)n(Cc2ccccc2)c(=O)[nH]c1=O	-64.4
Cc1cc(NC(=O)C(C)SCC(=O)OCc2ccc(Cl)cc2Cl)no1 (centres unmarked)	1.04
CC(=O)NCCc1nc2ccccc2n1Cc1ccccc1	1.05
Cc1ccccc1N(C(=O)CNC(=O)c1ccco1)C(C(=O)NC1CCCCC1)c1cccnc1 (centres unmarked)	14.3
CCN1CC2C3CCC(C)(O3)C2C1 (centres unmarked)	-73.1
O=C(Nc1ccccn1)C1COc2ccccc2O1 (centres unmarked)	16.1
COCCN1CCN(Cc2cn[nH]c2-c2cc3ccccc3o2)CC1	-6.62
CCN1CCN(C(=S)Nc2ccc3nc4n(c(=O)c3c2)CCCCC4)CC1	1.83
O=C(NCCO)c1cc2ccccc2c(=O)s1	6.96
CC(C)c1ccc(NC(=O)[C@H](NC(=O)[C@@H]2Cc3ccccc3CN2)c2ccccc2)cc1	-6.39

Compound	hERG current change (%, negative = inhibition) at 10uM [%]
Cc1ccc(C(=O)NC(C(=O)NC2CCCC2)c2ccccc2)cc1 (centres unmarked)	15
COC(=O)CCC(=O)N1CCCC(C(=O)c2ccc(Cl)cc2C)C1 (centres unmarked)	-5.75
CC(=O)Nc1sc2c(c1C(=O)N1CCOCC1)CCCCC2	17.9
COc1ccc(CNC(=O)C(c2ccco2)N(Cc2ccccc2)C(=O)Cc2cccs2)cc1 (centres unmarked)	18
Cc1ccsc1C(=O)N1CCCC(N(C)Cc2ccccc2)C1 (centres unmarked)	-13.9
OC(COc1ccccc1)CN1CCN(c2ncccn2)CC1 (centres unmarked)	-22.9
O=C(/C=C/c1ccccc1)N1CCN(c2ccc([N+](=O)[O-])c(N3CCOCC3)c2)CC1	-54.3
Cc1ccc2[nH]c(C(=O)O)c(NC(=O)CN3CCN(c4cccc(C)c4C)CC3)c2c1.Cl	13.1
Cc1ccc(/C=N/NC(=O)CSc2nc3ccccc3n2Cc2ccccc2)o1	-33.9
COc1cc(OC)cc(C(=O)N[C@H](C(=O)Nc2cc(C)cc(C)c2)C(C)C)c1	-54.7
CC1CC(C)(C)CC(=O)C1C(=O)c1ccccc1 (centres unmarked)	16.4
COc1ccc(/C=C/C=N/NC(=O)COc2ccc(OC)cc2)cc1	1.85
Cc1cccc(C)c1NC(=O)C1(C)c2cccc[n+]2CC(=O)N1Cc1cccs1.[I-] (centres unmarked)	6.18
OCCN(Cc1ccccc1)Cc1ccc(Cl)cc1Cl	-14
COc1cc2c(cc1OC)CN(CC(=O)Nc1ccc(Cl)cc1Cl)CC2	-11.7
Cc1ccccc1CS(=O)(=O)CCC(=O)NCCN1CCN(c2cccc(Cl)c2)CC1	-42.5
COc1ccccc1N1CCN(CC(O)COc2ccc3c(c2)OCO3)CC1.Cl (centres unmarked)	-33.7
Cc1ccc(C)c(S(=O)(=O)NNC(=O)Nc2ccccc2Cl)c1	5.51
Cc1ccc2nc(C)c(CN3CCN(c4ccc([N+](=O)[O-])cc4Cl)CC3)n2c1	-69.3
COc1ccc(CNc2ccc(S(N)(=O)=O)cc2)cc1	-52.6
CC(=O)Nc1ccc(Nc2nc(-c3c(C)nc4ccccn34)cs2)cc1	18.4
Cc1nccn1CCOc1ccc(Cl)cc1.O=C(O)C(=O)O	-38.4
CCOC(=O)c1ccc(NC(=O)c2cc(C)nn2-c2ccccc2)cc1	-7.01
O=C(NNC1CC(=O)N(c2ccc(Br)cc2)C1=O)c1ccccn1 (centres unmarked)	-4.01
CCN(CC)CCNC(=O)C(C)c1nn(CC)c(=O)c2ccccc12.Cl (centres unmarked)	7.49

Compound	hERG current change (%, negative = inhibition) at 10uM [%]
Cc1cc(C)c2sc(N(CCN(C)C)C(=O)c3ccc4ccccc4c3)nc2c1.Cl	7.53
CCOc1ccc(N2C(=O)CC(NCCc3c[nH]c4ccccc34)C2=O)cc1 (centres unmarked)	1.45
CC(=O)Nc1ccc(OCC(O)CN2CCN(c3cc(Cl)ccc3C)CC2)cc1 (centres unmarked)	-30.8
O=C(NCCC(=O)N(Cc1ccco1)Cc1cccs1)c1ccc(Br)cc1	-58.7
Cc1ccc(OCCn2cccc2/C=C2/C(=O)NC(=O)N(Cc3ccco3)C2=O)cc1	-0.631
O=S(=O)(c1ccsc1)N1CC=C(c2ccccc2)CC1	15.7
Cc1cc(C)n(CC(=O)NNC(=O)C2CC(=O)N(Cc3ccccc3Cl)C2)n1 (centres unmarked)	1.16
COc1ccccc1/C=C/CN1CCOCC1	-3.9
Cc1ccc(N2CC(C(=O)N3CCN(C(=O)c4ccco4)CC3)CC2=O)cc1 (centres unmarked)	-71.7
COc1cc(/C=N\NC(=O)CNC(=O)C(c2ccccc2)c2ccccc2)ccc1O	-25.7
O=C(/C=C\c1cccs1)N1CCN(Cc2ccc3c(c2)OCO3)CC1	-57.8
CC(=O)c1ccc(N2CCN(C(=O)c3ccco3)C(C)C2)c(F)c1 (centres unmarked)	-49.9
CC[n+]1c(/C=C2\C=C(C)CC(C)C2)sc2ccccc21.[I-] (centres unmarked)	6.92
CSc1nsc(SC)c1C(N)=O	10.6
CCCCCCn1cc(C(=O)OCC)c(=O)c2cc(F)c(F)cc21	-52.6
N#CCC(=O)N/N=C/c1ccccc1Cl	6.55
COc1cccc(NC(=O)c2oc3ccccc3c2NC(=O)c2ccc3c(c2)OCO3)c1	5.18
O=C(NCc1nc(-c2ccc(C(F)(F)F)cc2)no1)c1cccs1	5.51
O=C(NCCS(=O)(=O)N1CCN(c2ccccc2F)CC1)c1cc(=O)c2ccccc2o1	15
Cc1cccc(OCC(=O)Nc2ccc3c(c2)nc(CCN2CCN(c4ccccn4)CC2)n3C)c1	-79.5
CC1CC(OCC(O)CN2CCN(Cc3ccccc3)CC2)CC(C)(C)C1.Cl (centres unmarked)	-43.5
CC(C)(C)C(=O)N1CCN(c2ncnc3scc(-c4ccccc4)c23)CC1	-30
Cc1cccc(NC(=O)CC2(CC(=O)O)CCCC2)c1	24.6
